Pf apPOL inh: Pf-apPOL DNA polymerase inhibition | Recombinant Pf-apPOL, molecular beacon fluorescence, 1.5 h | inhibition, % at 10 µM | 210,000 compounds, 0.25% hits
mHTT CaM bind: disrupts binding of mutant huntingtin to calmodulin. P42858. AlphaScreen His-mHTT/GST-CaM binding, luminescence. 190,000 compounds, 3.6% hits. inhibition, % at 15 µM;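 note: 0% = both proteins with DMSO and 100% = one protein alone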
* = called active by the depositor; ! = not active in a repeat. A selection: hits, their analogues and other compounds. The true share with any hit is near 3.5%. Cut-off read from the data, not from the text of the source: active = inhibition above about 50%; inactive = the rest.

Screening CCc1cc(-c2n[nH]c(C)c2-c2ccccc2)c(O)cc1O returned Pf apPOL inh 0 and mHTT CaM bind 69*.
`Cc1ccc(CN2C(=O)c3ccccc3C2C(=O)NC2CCC(C)CC2)cc1` (stereo unspecified) gave Pf apPOL inh -7 and mHTT CaM bind 1.
For CCOc1ccc(C(=O)N2CCN(c3nc(CN4CCC(C)CC4)cs3)CC2)cc1 the results were Pf apPOL inh -2 and mHTT CaM bind 10.
Screening O=C(c1cc2cn(C3CCCC3)cc2s1)N1CCN(C2CCCCC2)CC1 returned Pf apPOL inh 9 and mHTT CaM bind 73*.
For COc1ccc(C2Oc3c(OC)cccc3C3CC(c4ccc(C)o4)=NN32)cc1OC (stereo unspecified) the results were Pf apPOL inh -22 and mHTT CaM bind 51*.
`O=C(Nc1c2c(nn1-c1cccc(Cl)c1)CSC2)c1c(F)cccc1F` gave Pf apPOL inh -5 and mHTT CaM bind 23.
COc1cc(/C=N/O)c([N+](=O)[O-])cc1OC was read as mHTT CaM bind inactive.
`COc1ccc(C(=O)Nc2ccccc2C(N)=O)cc1` gave Pf apPOL inh -2 and mHTT CaM bind 6.
Screening Cc1cccc(-n2ccnc2SCC(=O)Nc2ccc(F)cc2F)c1C returned Pf apPOL inh 10 and mHTT CaM bind 25.
O=C(NCc1ccc(Cl)cc1)c1ccc(SCCN2CCCCC2)nc1 was read as Pf apPOL inh -4 and mHTT CaM bind 1.
Clc1ccc(-c2cc3n(c2)CCn2cccc2-3)cc1Cl was read as Pf apPOL inh -7 and mHTT CaM bind 100*.
Cc1ccccc1-n1c(=O)n(CC(C)C)c(=O)c2c1ncn2Cc1ccc(F)cc1 was read as Pf apPOL inh -7 and mHTT CaM bind 75*.
`CC1Cc2cc(-c3cc(CNC(=O)COc4ccc(F)cc4)no3)ccc2O1` (stereo unspecified) gave Pf apPOL inh -4 and mHTT CaM bind 1.
For CC(NC(=O)c1cn2c(n1)CCCC2)c1ccccc1 (stereo unspecified) the results were Pf apPOL inh -4 and mHTT CaM bind -8.
`CCCc1nnc2n1N=C(c1ccc(Cl)c(Cl)c1)CS2` gave Pf apPOL inh -6 and mHTT CaM bind -3.
Screening Cc1cccc(N2C(N)=C(C#N)C(c3cccs3)C3=C2CC(C)(C)CC3=O)c1 (stereo unspecified) returned Pf apPOL inh -4 and mHTT CaM bind 33.
Screening CN1C(=O)C2CCCCN2c2ccc(C(=O)NCc3cccc(Br)c3)cc21 (stereo unspecified) returned Pf apPOL inh 0 and mHTT CaM bind 34.
Screening CCCNc1cc(N2CCCC(CCC(=O)NCc3cccs3)C2)ncn1 (stereo unspecified) returned Pf apPOL inh -6 and mHTT CaM bind 7.
CC(C)n1cc2cc(C(=O)N(C)C)sc2c1 was read as Pf apPOL inh 1 and mHTT CaM bind 12.
CSc1nc2c(c(=O)[nH]1)C1(CCCCC1)Cc1ccccc1-2 was read as Pf apPOL inh 1 and mHTT CaM bind -5.
For COc1ccc(-c2nc3cccnc3n2C2CCN(C(=O)Nc3ccc(C)c(F)c3)C2)cc1 (stereo unspecified) the results were Pf apPOL inh -2 and mHTT CaM bind -2.
For Cc1ccc2nc(NC(=O)CSc3ccc(-n4cccn4)nn3)sc2c1 the results were Pf apPOL inh -3 and mHTT CaM bind -13.
For C=CCOc1ccc(C=C2C(=O)OC(C)(C(C)(C)C)OC2=O)cc1 (stereo unspecified) the results were Pf apPOL inh 0 and mHTT CaM bind 2.
Screening CC(Oc1ccccc1)C(=O)NCCc1ccc(S(N)(=O)=O)cc1 (stereo unspecified) returned Pf apPOL inh 86* and mHTT CaM bind 25.
Screening CN(C)c1ccc(/C=C2\C(=O)N(c3ccccc3)N=C2c2ccccc2)cc1 returned Pf apPOL inh -4 and mHTT CaM bind 56*.
COc1ccc(O)c(C(=O)CC(=O)c2cccc(C)c2)c1 was read as Pf apPOL inh -1 and mHTT CaM bind 59*.
O=C(CSc1nc2ccccc2[nH]1)c1ccc2c(c1)OCO2 was read as Pf apPOL inh -2 and mHTT CaM bind 8.
Screening Brc1cccc(CN2CCc3nc(N4CCCC4)ncc3C2)c1 returned Pf apPOL inh 7 and mHTT CaM bind 100*.
Screening Cc1ccc(N(CC(=O)Nc2ccc(C(N)=O)cc2)S(=O)(=O)c2ccc(F)cc2)cc1 returned Pf apPOL inh -3 and mHTT CaM bind 13.
Screening CC(=O)Nc1ccc2c(c1)C1C=CCC1C(C(=O)O)N2 (stereo unspecified) returned Pf apPOL inh -10 and mHTT CaM bind 89*.
`COc1ccccc1C(=O)N1CCN(c2cc(-c3cccnc3)[nH]n2)CC1` gave Pf apPOL inh -7 and mHTT CaM bind -3.
Screening O=C(Cc1csc2nc3sc4c(c3c(=O)n12)CCCC4)NCCO returned Pf apPOL inh -9 and mHTT CaM bind -4.
For COC1=CC(=Cc2c(N)n3nc(-c4ccccc4C)sc3nc2=O)C=CC1=O the results were Pf apPOL inh -1 and mHTT CaM bind 57*.
Screening CCC(=O)N1CCc2sc(S(=O)(=O)Nc3ccc(Cl)cc3C)cc2C1 returned Pf apPOL inh -3 and mHTT CaM bind 18.
Cn1cnc2ccc(-c3noc(Cc4cccs4)n3)cc21 was read as Pf apPOL inh 0 and mHTT CaM bind 9.
